Reference: PubChem BioAssay (NCATS)
Records with an inconclusive call do not appear. Activity calls are given as the source filed them. Unless noted, the call rests on the fitted dose curve; in most records, active means well fitted curve in the direction sought with a large enough effect; inconclusive means small, poorly fitted or top-dose-only effect, or another doubt; inactive means no such curve, though single readings can be large; an effect the other way counts as inactive or inconclusive.

Experiments:
[1] = biological target: DNA polymerase III PolC-type (Bacillus subtilis (strain 168)) (UniProt P13267); test: qHTS Validation Assay for the Inhibitors of DNA Replication in Gram-Positive Bacteria (AID 485295);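 further: PicoGreen fluorescence of double-stranded DNA made on primed circular M13 template; series mostly up to about 57 µM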
How it was run: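 Reconstituted B. subtilis Pol III holoenzyme (PolC, beta clamp, SSB, primase) preincubated with compound, then M13Gori single-stranded circular template with dNTPs/NTPs added; room temperature reaction. Stopped with EDTA/PicoGreen; dsDNA fluorescence read, EDTA as full-inhibition control.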

[2] = biological target: Tumor susceptibility gene 101 protein (Homo sapiens) (UniProt Q99816); test: qHTS Validation Assay for Iinhibitors of HIV-1 Budding by Blocking the Interaction of PTAP/TSG101 (AID 485342; calls by dose curve)
Sequence of Tumor susceptibility gene 101 protein (Homo sapiens) (Q99816 whole entry, looked up, the tested form may be a part): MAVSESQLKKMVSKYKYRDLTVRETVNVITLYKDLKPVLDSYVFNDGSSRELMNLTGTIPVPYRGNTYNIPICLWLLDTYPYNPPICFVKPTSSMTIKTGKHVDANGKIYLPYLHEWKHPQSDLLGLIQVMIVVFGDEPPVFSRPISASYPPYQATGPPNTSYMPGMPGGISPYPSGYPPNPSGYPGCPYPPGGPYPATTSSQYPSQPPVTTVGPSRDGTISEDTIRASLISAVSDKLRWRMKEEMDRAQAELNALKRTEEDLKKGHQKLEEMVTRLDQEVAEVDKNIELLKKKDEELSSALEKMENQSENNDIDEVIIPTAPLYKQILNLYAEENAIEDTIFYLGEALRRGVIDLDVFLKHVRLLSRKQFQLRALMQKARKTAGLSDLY
How it was run: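 Tsg101 binding domain (10 uM) with FITC-labeled PTAP peptide (50 nM) in HEPES pH 7.5 buffer, 20 min at r.t. with compounds. Binding measured by fluorescence polarization.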

[3] = biological target: Beta-2 adrenergic receptor (Homo sapiens) (UniProt P07550); test: qHTS validation assay of beta-arrestin-biased ligands of beta2-adrenergic receptor (AID 485366)
Sequence of Beta-2 adrenergic receptor (Homo sapiens) (P07550 whole entry, looked up): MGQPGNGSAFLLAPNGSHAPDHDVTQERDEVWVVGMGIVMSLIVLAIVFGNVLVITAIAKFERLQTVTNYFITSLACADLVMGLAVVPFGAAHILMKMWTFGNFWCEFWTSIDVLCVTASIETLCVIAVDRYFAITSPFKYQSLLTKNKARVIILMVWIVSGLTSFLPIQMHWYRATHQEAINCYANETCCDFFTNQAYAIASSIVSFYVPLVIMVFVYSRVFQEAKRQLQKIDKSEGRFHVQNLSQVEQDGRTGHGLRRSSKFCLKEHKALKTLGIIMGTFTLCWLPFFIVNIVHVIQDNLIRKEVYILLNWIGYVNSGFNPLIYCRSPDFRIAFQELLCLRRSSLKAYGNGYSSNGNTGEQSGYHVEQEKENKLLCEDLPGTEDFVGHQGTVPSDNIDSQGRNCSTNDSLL
How it was run: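 Tango cells (recombinant beta2-AR with recombinant beta-arrestin; recruitment releases tTA driving luciferase) were treated with compounds titrated up to 46 microM for 18 hr at 37 degrees C. Luminescence gave %Activity, and concentration-response curves were curve-classified.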

[4] = Quantitative high throughput screen for delayed death inhibitors of the malarial parasite plastid, 96 hour incubation (AID 488745); further: nearly all actives have a fitted effect of over 70% in size; further: potency means the concentration at half of the fitted maximal effect
How it was run: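 Infected erythrocytes were added to compound in Albumax-supplemented RPMI 1640 at 0.1% parasitemia and 2% hematocrit (final), incubated 96 h at 37 C under 5% CO2, then luciferase reagent was added and luminescence measured.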

[5] = Quantitative high throughput screen for delayed death inhibitors of the malarial parasite plastid, 48 hour incubation (AID 488752); further: nearly all actives have a fitted effect of over 65% in size; further: potency means the concentration at half of the fitted maximal effect
How it was run: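 Readout is firefly luciferase luminescence from a reporter integrated into the parasite genome, with lower signal taken as inhibited growth. Infected red cells (0.1% parasitemia, 2% hematocrit final) are cultured with compound for one 48 h cycle at 37 C.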

[6] = biological target: Thioredoxin reductase 1, cytoplasmic (Rattus norvegicus) (UniProt O89049); test: qHTS Assay for Substrates of Mammalian Selenoprotein Thioredoxin Reductase 1 (TrxR1) (AID 488772);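 further: NADPH fluorescence in the first read after selenite addition and not the 8 min delta; series mostly up to about 57 µM; a drop in NADPH fluorescence below the no-compound background marks a TrxR1 substrate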
Sequence of Thioredoxin reductase 1, cytoplasmic (Rattus norvegicus) (O89049 whole entry, looked up): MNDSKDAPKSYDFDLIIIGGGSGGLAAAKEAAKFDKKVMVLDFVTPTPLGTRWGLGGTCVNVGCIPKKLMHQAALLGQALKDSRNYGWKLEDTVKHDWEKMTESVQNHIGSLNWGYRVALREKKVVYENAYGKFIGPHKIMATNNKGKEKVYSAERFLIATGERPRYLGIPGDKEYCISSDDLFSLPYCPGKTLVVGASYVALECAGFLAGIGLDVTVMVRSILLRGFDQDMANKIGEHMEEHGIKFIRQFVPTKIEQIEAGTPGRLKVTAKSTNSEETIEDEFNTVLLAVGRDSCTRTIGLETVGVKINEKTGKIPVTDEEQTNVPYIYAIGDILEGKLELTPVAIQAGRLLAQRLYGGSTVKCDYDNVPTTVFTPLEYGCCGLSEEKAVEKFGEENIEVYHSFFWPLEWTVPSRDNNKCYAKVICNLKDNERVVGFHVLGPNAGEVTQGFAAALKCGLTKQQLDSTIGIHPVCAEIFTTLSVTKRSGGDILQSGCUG
How it was run: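 Quantitative HTS in Tris-HCl buffer at pH 7.5 with EDTA and Tween-20, using rat TrxR1, 400 uM NADPH and 400 uM selenite (final). A fall in initial NADPH fluorescence relative to background marked substrate behaviour.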

[7] = biological target: Flap endonuclease 1 (Homo sapiens) (UniProt P39748); test: qHTS Validation Assay for the Inhibitors of Human Flap endonuclease 1 (FEN1) (AID 488816)
Sequence of Flap endonuclease 1 (Homo sapiens) (P39748 whole entry, looked up): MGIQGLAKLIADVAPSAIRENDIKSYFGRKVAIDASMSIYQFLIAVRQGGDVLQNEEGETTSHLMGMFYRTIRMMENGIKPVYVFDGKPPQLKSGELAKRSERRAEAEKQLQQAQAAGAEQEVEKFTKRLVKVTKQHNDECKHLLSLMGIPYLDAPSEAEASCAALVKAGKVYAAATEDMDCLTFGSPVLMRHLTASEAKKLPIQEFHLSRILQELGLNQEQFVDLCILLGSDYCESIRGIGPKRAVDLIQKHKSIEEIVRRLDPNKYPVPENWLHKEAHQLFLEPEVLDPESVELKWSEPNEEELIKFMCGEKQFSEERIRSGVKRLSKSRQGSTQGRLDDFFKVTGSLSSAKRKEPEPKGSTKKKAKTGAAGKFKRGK
How it was run: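 Human FEN1 (10 nM) preincubated 15 min at room temperature with compounds, then flap DNA substrate added at 50 nM final. Fluorescence read at 0 and 15 min; concentration-response fitted with four-parameter Hill equation.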

[8] = biological target: M-phase phosphoprotein 8 (Homo sapiens) (UniProt Q99549); test: qHTS Validation Assay for Inhibitors for MPP8 Chromodomain Interactions with Methylated Histone Tails (AID 488949); further: top concentration of the series differs between compounds; nearly all actives have a fitted effect of over 55% in size
Sequence of M-phase phosphoprotein 8 (Homo sapiens) (Q99549 whole entry, looked up): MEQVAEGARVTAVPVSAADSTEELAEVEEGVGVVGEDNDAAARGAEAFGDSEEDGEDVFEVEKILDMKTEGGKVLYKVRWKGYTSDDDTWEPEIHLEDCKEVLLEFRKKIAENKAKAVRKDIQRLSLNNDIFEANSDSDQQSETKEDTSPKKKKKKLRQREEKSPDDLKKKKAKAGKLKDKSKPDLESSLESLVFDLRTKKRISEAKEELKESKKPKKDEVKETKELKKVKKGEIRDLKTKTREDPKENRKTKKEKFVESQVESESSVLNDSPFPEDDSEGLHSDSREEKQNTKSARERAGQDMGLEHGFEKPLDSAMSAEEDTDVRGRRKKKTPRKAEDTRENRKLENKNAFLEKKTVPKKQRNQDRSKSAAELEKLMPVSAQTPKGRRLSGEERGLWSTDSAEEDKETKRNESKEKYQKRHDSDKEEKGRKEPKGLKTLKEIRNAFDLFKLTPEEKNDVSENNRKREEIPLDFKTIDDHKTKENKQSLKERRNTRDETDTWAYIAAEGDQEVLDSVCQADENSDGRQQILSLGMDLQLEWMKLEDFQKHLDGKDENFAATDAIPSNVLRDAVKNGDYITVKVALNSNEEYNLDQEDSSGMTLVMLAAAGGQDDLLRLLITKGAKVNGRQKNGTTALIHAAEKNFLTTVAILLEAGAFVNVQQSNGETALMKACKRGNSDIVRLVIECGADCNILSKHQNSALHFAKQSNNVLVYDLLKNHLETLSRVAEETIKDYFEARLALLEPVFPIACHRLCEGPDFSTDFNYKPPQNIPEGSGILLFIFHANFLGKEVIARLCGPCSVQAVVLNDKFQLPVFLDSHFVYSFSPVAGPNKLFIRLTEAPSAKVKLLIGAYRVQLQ
How it was run: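 MPP8 (50 nM) was pre-bound to 50 nM biotinylated H3(1-18)K9me3 peptide in PBS pH 7.4 with 0.01% Tween-20. Compounds were then added for 30 min at room temperature, and complex disruption was read by AlphaScreen with streptavidin donor and nickel-chelate acceptor beads.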

[9] = biological target: Transient receptor potential cation channel subfamily V member 1 (Homo sapiens) (UniProt Q8NER1); test: HTS Assay for Compounds that Act as Enhancers of the Vanilloid Receptor 1 (AID 488979)
Sequence of Transient receptor potential cation channel subfamily V member 1 (Homo sapiens) (Q8NER1 whole entry, looked up): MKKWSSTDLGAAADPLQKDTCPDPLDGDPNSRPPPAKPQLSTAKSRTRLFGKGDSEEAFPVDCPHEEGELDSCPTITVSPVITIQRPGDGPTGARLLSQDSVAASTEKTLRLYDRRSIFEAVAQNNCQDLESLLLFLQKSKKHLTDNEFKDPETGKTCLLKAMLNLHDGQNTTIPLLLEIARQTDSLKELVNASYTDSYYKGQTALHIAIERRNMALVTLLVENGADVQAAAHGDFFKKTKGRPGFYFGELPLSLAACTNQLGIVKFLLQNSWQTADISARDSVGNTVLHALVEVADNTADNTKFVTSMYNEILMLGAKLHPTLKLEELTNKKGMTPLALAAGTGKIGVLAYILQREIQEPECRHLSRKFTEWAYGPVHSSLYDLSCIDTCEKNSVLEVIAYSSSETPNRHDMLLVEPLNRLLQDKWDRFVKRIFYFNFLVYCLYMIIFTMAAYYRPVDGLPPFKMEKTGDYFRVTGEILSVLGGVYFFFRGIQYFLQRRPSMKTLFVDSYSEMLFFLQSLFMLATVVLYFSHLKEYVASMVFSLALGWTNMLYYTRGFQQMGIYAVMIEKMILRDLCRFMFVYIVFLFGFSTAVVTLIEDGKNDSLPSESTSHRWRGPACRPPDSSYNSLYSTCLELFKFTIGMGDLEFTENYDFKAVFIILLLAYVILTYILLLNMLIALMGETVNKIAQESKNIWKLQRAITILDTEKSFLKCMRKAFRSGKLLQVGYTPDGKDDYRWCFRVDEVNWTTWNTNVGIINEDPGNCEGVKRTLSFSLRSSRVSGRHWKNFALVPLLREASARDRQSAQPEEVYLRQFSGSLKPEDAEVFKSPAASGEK
How it was run: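 TRPV1 cells loaded with Fluo-8 calcium dye; compound added and Ca2+ signal (ex 480/em 520 nm) followed 3 min, then capsaicin at EC20 added and read 2 more min to detect enhancement.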

[10] = biological target: Thyrotropin receptor (Homo sapiens) (UniProt P16473); test: qHTS Assay for Antagonists of the Thyroid Stimulating Hormone Receptor (AID 488980); further: series mostly up to about 58 µM
Sequence of Thyrotropin receptor (Homo sapiens) (P16473 whole entry, looked up): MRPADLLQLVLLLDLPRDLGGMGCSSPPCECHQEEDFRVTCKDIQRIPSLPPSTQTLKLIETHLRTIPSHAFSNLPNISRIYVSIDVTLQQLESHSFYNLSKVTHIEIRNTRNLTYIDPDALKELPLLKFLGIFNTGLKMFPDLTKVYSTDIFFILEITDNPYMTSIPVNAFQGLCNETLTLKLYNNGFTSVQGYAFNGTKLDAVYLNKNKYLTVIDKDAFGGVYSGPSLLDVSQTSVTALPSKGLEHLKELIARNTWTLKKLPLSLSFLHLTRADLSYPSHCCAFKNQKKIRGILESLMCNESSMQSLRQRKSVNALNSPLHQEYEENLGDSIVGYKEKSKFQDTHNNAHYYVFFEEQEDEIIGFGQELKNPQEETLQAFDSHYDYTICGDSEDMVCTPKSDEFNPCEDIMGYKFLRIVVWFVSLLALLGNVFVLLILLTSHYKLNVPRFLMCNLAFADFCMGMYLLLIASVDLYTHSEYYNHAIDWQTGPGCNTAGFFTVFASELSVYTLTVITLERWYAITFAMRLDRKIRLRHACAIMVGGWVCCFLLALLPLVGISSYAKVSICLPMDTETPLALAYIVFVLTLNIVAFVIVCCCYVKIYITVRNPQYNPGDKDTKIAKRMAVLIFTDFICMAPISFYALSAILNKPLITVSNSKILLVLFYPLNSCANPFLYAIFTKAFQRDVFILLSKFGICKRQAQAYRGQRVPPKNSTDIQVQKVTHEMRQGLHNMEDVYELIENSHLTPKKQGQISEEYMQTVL
How it was run: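 TSHR-transfected HEK293 cells (2000/well) in HEPES-buffered HBSS with 70 uM RO 20-1724 were stimulated with 4 nM TSH (EC80, final) in the presence of compound. cAMP was measured by HTRF competition after lysis and 30 min at RT.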

[11] = biological target: D(1A) dopamine receptor (Homo sapiens) (UniProt P21728); test: HTS Assay for Allosteric Agonists of the Human D1 Dopamine Receptor: Primary Screen for Agonists (AID 488981)
Sequence of D(1A) dopamine receptor (Homo sapiens) (P21728 whole entry, looked up): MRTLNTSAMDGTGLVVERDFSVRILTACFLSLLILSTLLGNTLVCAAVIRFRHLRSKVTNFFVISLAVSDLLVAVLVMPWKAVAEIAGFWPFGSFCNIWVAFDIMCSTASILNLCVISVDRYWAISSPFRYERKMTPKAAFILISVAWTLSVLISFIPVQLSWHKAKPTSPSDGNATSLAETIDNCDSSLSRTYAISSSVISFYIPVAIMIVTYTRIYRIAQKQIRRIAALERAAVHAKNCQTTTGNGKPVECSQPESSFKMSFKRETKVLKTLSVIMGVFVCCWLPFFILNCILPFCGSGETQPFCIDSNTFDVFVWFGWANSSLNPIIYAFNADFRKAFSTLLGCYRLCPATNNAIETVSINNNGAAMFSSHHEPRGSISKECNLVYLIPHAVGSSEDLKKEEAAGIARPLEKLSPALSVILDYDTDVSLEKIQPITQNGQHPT
How it was run: (§1)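 Tetracycline-induced HEK293 Trex D1 cells with forced coupling to calcium, loaded with no-wash calcium dye; kinetic fluorescence read 180 s after compound addition for agonism, then a further 180 s after an EC20 dopamine challenge for potentiation.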

[12] = biological target: D(1A) dopamine receptor (Homo sapiens) (UniProt P21728); test: HTS Assay for Allosteric Agonists of the Human D1 Dopamine Receptor: Primary Screen for Potentiators (AID 488982)
How it was run: as §1

[13] = biological target: D(1A) dopamine receptor (Homo sapiens) (UniProt P21728); test: HTS Assay for Allosteric Agonists of the Human D1 Dopamine Receptor: Primary Screen for Antagonists (AID 488983);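 further: calcium flux response to an EC80 dopamine challenge measured with no-wash dye; nearly all actives have a fitted effect of over 65% in size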; further: potency means the concentration at half of the fitted maximal effect
How it was run: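 Cells are induced with tetracycline and incubated overnight at 30 C, then loaded with calcium dye for 30 to 90 minutes at room temperature. Compound addition is followed by a 180 s read, then an EC80 dopamine addition and another 180 s read.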

[14] = Validation screen for small molecules that induce genotoxicity in human embryonic kidney (HEK293T) cells expressing luciferase-tagged ELG1 (AID 493106); further: potency means the concentration at half of the fitted maximal effect
How it was run: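 Luminescence from an ELG1-luciferase fusion serves as the read-out, rising when genetic stress elevates ELG1 protein. HEK293T reporter cells (2,000 per well) received 23 nL compound, incubated 16 hr at 37 °C, then ONE-Glo for 30 min at room temperature.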

[15] = biological target: ATP-dependent 6-phosphofructokinase (Trypanosoma brucei brucei) (UniProt O15648); test: qHTS Validation Assay to Find Inhibitors of T. brucei phosphofructokinase (AID 485368); conditions: outcome: dose series up to 57.5 µM
How it was run: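 Compounds (up to 57 uM, titration series) were pinned into substrate buffer, then 1.25 nM PFK added; after 45 min at room temperature, ADP product was quantified by ADP-Glo luminescence and concentration-response curves fitted.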

[16] = biological target: Thioredoxin reductase 1, cytoplasmic (Rattus norvegicus) (UniProt O89049); test: qHTS Assay for Inhibitors of Mammalian Selenoprotein Thioredoxin Reductase 1 (TrxR1) (AID 488773); conditions: Potency: inhibition;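 further: drop in NADPH fluorescence over an 8 min run after selenite addition; series mostly up to about 57 µM; nearly all actives have a fitted effect of over 40% in size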
How it was run: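 Steps: enzyme (90 nM) plus NADPH (400 uM final), 5 min at ~22 deg C; compound added, 15 min; selenite (400 uM final) added; fluorescence followed for 8 min. Concentration-response curves derived from the normalized delta values.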

[17] = biological target: Chromobox protein homolog 1 (Homo sapiens) (UniProt P83916); test: qHTS Validation Assay for Inhibitors of HP1-beta Chromodomain Interactions with Methylated Histone Tails (AID 488953); further: nearly all actives have a fitted effect of over 50% in size; further: potency means the concentration at half of the fitted maximal effect
Sequence of Chromobox protein homolog 1 (Homo sapiens) (P83916 whole entry, looked up): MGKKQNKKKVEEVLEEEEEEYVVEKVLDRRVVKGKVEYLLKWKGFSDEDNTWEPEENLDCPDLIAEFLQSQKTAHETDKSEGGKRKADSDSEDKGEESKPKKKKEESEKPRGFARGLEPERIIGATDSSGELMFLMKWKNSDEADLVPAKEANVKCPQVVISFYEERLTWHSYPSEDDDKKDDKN
How it was run: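 50 nM HP1-beta + 50 nM biotin-H3(1-18)K9me3, PBS pH 7.4, 0.01% Tween-20, 30 min RT; compound added, 30 min RT; AlphaScreen beads 10 ug/mL final, 30 min dark; luminescence read.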

[18] = biological target: Methanococcus maripaludis chaperonin (MmCpn) (UniProt Q6LX38); test: High-Throughput Screening for Modulators of Cytosolic Chaperonin Activity: MmCpn Primary Screen (AID 488978);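 further: 50 nM MmCpn enzyme hydrolysing 30 µM ATP at 37 °C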
How it was run: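 MmCpn at 50 nM final was preincubated 5 min at RT with compound. ATP was then added at 30 uM final for 10 min at 37 C. ADP formed was detected by Transcreener HTRF (665/590 nm).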

[19] = qHTS Validation Assay to Find Inhibitors of Chronic Active B-Cell Receptor Signaling (AID 485345; active means well fitted curve in the direction sought with a large enough effect in the main read-out, with a control signal flat, not every such curve was filed as active)
How it was run: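 TMD8 ABC-DLBCL cells stably carrying doxycycline-inducible IkappaBalpha–green luciferase fusion plus unfused red luciferase; compounds 46 uM to 3 nM, 4 h at 37C with doxycycline. Corrected green/red luminescence ratio normalized to 10 uM MG-132 and basal cell wells; curves fitted.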

[20] = biological target: ATP-dependent 6-phosphofructokinase (Trypanosoma brucei brucei) (UniProt O15648); test: qHTS Assay to Find Inhibitors of T. brucei phosphofructokinase: hit validation (AID 492961); further: series mostly up to about 51 µM
How it was run: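 Luminescence from ADP-Glo reports ADP generated as T. brucei PFK (1.25 nM) phosphorylates 0.5 mM fructose-6-phosphate using 0.1 mM ATP. Reactions ran 45 min at room temperature, pH 8.0.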

Measured: Potency

COc1cc(C(=O)OCCCN2CCCN(CCCOC(=O)c3cc(OC)c(OC)c(OC)c3)CC2)cc(OC)c1OC
active: [4] 6.57 µM | [5] 13.1 µM | [14] 16.4 µM
not listed: [15] | [16] | [17] | [18] | [19] | [20]
inactive: all other assays above

CN(C(=O)CCCOc1ccc2[nH]c(=O)ccc2c1)C1CCCCC1
not listed: [4] | [14] | [19] | [20]
inactive: all other assays above

COCC(=O)O[C@]1(CCN(C)CCCc2nc3ccccc3[nH]2)CCc2cc(F)ccc2[C@@H]1C(C)C
active: [5] 5.86 µM
not listed: [4] | [9] | [11] | [13] | [16] | [17] | [19] | [20]
inactive: all other assays above

CCc1cccc(N(C)C(N)=Nc2cccc3ccccc23)c1
active: [17] 0.0075 µM
not listed: [4] | [9] | [11] | [14] | [15] | [19] | [20]
inactive: all other assays above

CC(C)(C)NCC(O)c1cc(O)cc(O)c1 (stereo not drawn)
not listed: [3] | [15] | [16] | [20]
inactive: all other assays above

COC(=O)C1=C(C)NC(C)=C(C(=O)OCCN(C)Cc2ccccc2)C1c1cccc([N+](=O)[O-])c1 (stereo not drawn)
active: [4] 3.29 µM | [5] 2.94 µM | [13] 7.08 µM
not listed: [7] | [8] | [16] | [17] | [19] | [20]
inactive: all other assays above

Brc1c(NC2=NCCN2)ccc2nccnc12
not listed: [5] | [6] | [7] | [9] | [16] | [17] | [19] | [20]
inactive: all other assays above

Nc1nc(N)c2nc(-c3ccccc3)c(N)nc2n1
active: [4] 8.28 µM
not listed: [5] | [14] | [15] | [17] | [19] | [20]
inactive: all other assays above

O=c1[nH]c(=O)n([C@H]2C[C@H](O)[C@@H](CO)O2)cc1Br
not listed: [1] | [14] | [18]
inactive: all other assays above

COc1cc(Cc2cnc(N)nc2N)cc(OC)c1OC
not listed: [3] | [7] | [8] | [14] | [17] | [18] | [20]
inactive: all other assays above

Cc1nc2ccccn2c(=O)c1CCN1CCC(C(=O)c2ccc(F)cc2)CC1
active: [13] 4.47 µM
not listed: [1] | [10] | [16] | [20]
inactive: all other assays above

C[C@]12CCC(=O)C=C1CC[C@@H]1[C@@H]2C(=O)C[C@@]2(C)[C@H]1CC[C@]2(O)C(=O)CO
not listed: [14] | [16] | [17] | [18] | [19] | [20]
inactive: all other assays above

c1cc(CN2CCCCC2)cc(OCCCNc2nc3ccccc3s2)c1
active: [4] 2.94 µM | [5] 8.28 µM
not listed: [9] | [13] | [15] | [17] | [19] | [20]
inactive: all other assays above

CCCCNc1c(C(=O)OCC)c(C)nc2c1cnn2CC
not listed: [4] | [5] | [6] | [13] | [15] | [19] | [20]
inactive: all other assays above
